Among all 48,000 compounds or so, about 13,000 (27%) showed an effect of 50% or more. The list shows a part of the results.
What follows are compounds tested on Wolbachia pipientis (assay: Anti-Wolbachia Cell-Based Screen). Settings: 5 µM.
Format: functional
Set-up: scale not given: in the data most compounds retested in dose-response had high values

| SMILES | Percent Effect |
| --- | --- |
| Cc1ccc2[nH]c(=O)cc(C(=O)N[C@@H]3C[C@@H](CO)N(C)C3)c2c1 | 108.3% |
| COCCCN1C(=O)CC[C@H]2CN(Cc3cc4ccccc4o3)CC[C@H]21 | -11.4% |
| Cc1noc(C)c1CN(C)Cn1nccc1-c1cccnc1 | -3.571% |
| COc1ccc(N2CCN(C(=O)COc3nccc(C)n3)CC2)cc1 | 79.4% |
| CNc1cc2c(nn1)CCN(C(=O)C1CCCc3ccccc31)C2 (stereo not drawn) | -4.064% |
| Cc1[nH]nc(CCC(=O)N2CCc3c(nc[nH]c3=O)C2)c1C | 104.7% |
| CC(C)C(=O)NC1CC2(CCN(CC(=O)N(C)C)CC2)c2ccccc21.O=C(O)C(F)(F)F (stereo not drawn) | 105.8% |
| Brc1cc(CNCc2nnc3n2CCC3)cs1.Cl | -5.919% |
| Cc1ccsc1CN(CCCN(C)C)Cc1ccccn1 | 97.01% |
| Cc1cccn2c(=O)cc(CN3CCCC3Cn3cncn3)nc12 (stereo not drawn) | 14.6% |
| CN(Cc1cc(-c2ccccc2)no1)C(=O)CNS(C)(=O)=O | -3.143% |
| Cn1cc(CN2CC[C@@H]3O[C@H](C(=O)N4CCOCC4)C[C@@H]32)cn1 | 5.245% |
| CC(Oc1cc(Cl)cc(Cl)c1)C(=O)NCCOCC(N)=O (stereo not drawn) | 92.53% |
| COc1c(F)cc(NC(=O)N2CCC(CSC)C2)cc1F (stereo not drawn) | -4.081% |
| COc1ccc(-c2n[nH]c(C)c2CC(=O)N2CCOCC2)cc1 | 82.2% |
| O=C(Cc1ccc(F)cc1)NCCNc1cc(N2CCCC2)ncn1 | 80.33% |
| c1csc(CNc2ccccc2Cn2cncn2)c1 | 2.841% |
| O=C(CCc1cc2n(n1)CCCN(C(=O)c1ccccn1)C2)NC1CC1 | 1.644% |
| O=C(NCC1CCOCC1)[C@H]1C[C@@H]2CCN(Cc3ccncc3)C[C@@H]2O1.O=C(O)C(F)(F)F.O=C(O)C(F)(F)F | 7.253% |
| O=C(NCc1ccco1)[C@H]1C[C@H]2OCC[C@H]2N(S(=O)(=O)C2CC2)C1 | -11.11% |
| Cc1ccc(S(=O)(=O)NC[C@H]2OC[C@@H](NCc3ccncc3)[C@@H]2O)cc1 | -4.658% |
| CC(NCc1ccc(F)cc1)c1ccc(S(C)(=O)=O)cc1 (stereo not drawn) | 8.945% |
| COC[C@@]12CCC[C@@H]1CN(C(=O)Cc1ccco1)C2 | -55.3% |
| Cc1nc(C2CCNCC2)cc(N(C)CCc2cn[nH]c2)n1 | -7.954% |
| Cc1cc(CN2CCCC2c2noc(C)n2)no1 (stereo not drawn) | -4.781% |

| SMILES | Percent Effect |
| --- | --- |
| CC(NCCCc1cnn(C)c1)c1ccc(Br)s1 (stereo not drawn) | 0.1879% |
| CCn1ccnc1CN1CCCC(CO)(CCCc2ccccc2)C1 (stereo not drawn) | 6.615% |
| CCCc1nn(C2CCN(C(C)C)C2=O)c(=O)o1 (stereo not drawn) | -9.274% |
| CC(=O)N1CCCN(c2nccc(-c3cn(C)nc3C)n2)CC1 | -3.527% |
| Cc1ccc(C(=O)NCC(O)CN2CCCC2=O)cc1Cl (stereo not drawn) | 2.235% |
| O=C(NCc1ccccc1CN1CCCC1)Nc1nncs1 | 6.886% |
| Cn1ccc(C(=O)NC2CCC23CCN(C(=O)C2CCOCC2)CC3)c1 (stereo not drawn) | -10.05% |
| NC(=O)N1CCCCCC1C1CCN(c2nccc(C(F)(F)F)n2)CC1 (stereo not drawn) | -6.613% |
| CSCC[C@H](N)c1nnc(SCc2cc(C)ccc2C)o1.Cl | 100.9% |
| O=C(O)C(F)(F)F.O=C(O)C(F)(F)F.c1csc(CN2CC3(CCN(Cc4ccsc4)C3)C2)n1 | -7.051% |
| CC(=O)c1c(C)cc(C)c(Cn2ccnc2S(C)(=O)=O)c1C | -6.43% |
| CC(COCC(F)(F)F)NC(=O)c1ccc(-c2ccco2)[nH]c1=O (stereo not drawn) | -22% |
| NC(=O)COc1cccc(C(=O)N2CCCC(n3ccnc3)C2)c1 (stereo not drawn) | 2.122% |
| O=C(CC1CCCCC1)N1CCC(O)(C(F)(F)F)C1 (stereo not drawn) | -0.05196% |
| COc1cccc(-c2noc(-c3ccc(NCC4CC4)nc3)n2)c1OC | -9.972% |
| COc1ccc(C2CCCN2c2nnc(C)s2)c(OC)c1 (stereo not drawn) | 6.611% |
| CCS(=O)(=O)N1CCc2cc(C(=O)NC)c(NCC(C)C)nc2CC1 | -9.983% |
| CCCc1nnsc1C(=O)NCC1CCN(C(=O)c2ccncc2)CC1 | 2.794% |
| Cc1occc1C(=O)N1CCC2(CCCN(Cc3cccs3)C2)C1.O=C(O)C(F)(F)F (stereo not drawn) | -3.04% |
| CCN1CCN(C2CCN(C(C(N)=O)c3ccc(F)cc3)CC2)C1=O (stereo not drawn) | -3.81% |
| COc1ccc(-c2nnc(C(C)N3CCOCC3)o2)cc1 (stereo not drawn) | 0.5331% |
| O=C(C1CCCC1)N1C[C@@H]2CCN(c3cnccn3)C[C@@H]2C1.O=C(O)C(F)(F)F | 80.73% |
| CC(C)Cc1cc(NC(=O)c2ccc[nH]2)n(C)n1 | 5.511% |
| CN(Cc1nc(C2CC2)no1)C(=O)C1COc2ccccc2C1 (stereo not drawn) | 29.53% |
| CC(=O)N1CCCC1c1cccc(Oc2ccccc2F)n1 (stereo not drawn) | 150.9% |

| SMILES | Percent Effect |
| --- | --- |
| Cc1cc(=O)n2nc(Oc3ccc(F)c(F)c3)sc2n1 | 78.71% |
| COc1nc2c(cc1C(=O)NCCc1nc(C)c(C(=O)O)s1)CCC2 | -5.377% |
| CC(C)CC(=O)N1CCCC1c1nccnc1Nc1ncccn1 (stereo not drawn) | 105.7% |
| Cn1cc(-c2ncnc3c2CCN(C(=O)c2cnccn2)CC3)cn1 | 113% |
| Cc1cc(=O)c2ccccc2n1CC1CCNC1 (stereo not drawn) | 4.531% |
| O=C(NCCNc1ncccn1)N1CCc2ccccc2C1 | 8.02% |
| Cc1ccc(S(N)(=O)=O)cc1C(=O)NC1CCCN(C)C1 (stereo not drawn) | 108% |
| CCCOc1cc(CNC(=O)Nc2cccnc2N2CCCC2)ccn1 | 3.924% |
| O=C(c1n[nH]cc1Cl)N1CCOC(Cc2cccc(C(F)(F)F)c2)C1 (stereo not drawn) | 16.6% |
| Cc1cnc(C(=O)N2CCCC(c3nccn3Cc3cscn3)C2)cn1 (stereo not drawn) | 3.931% |
| O=C(c1cncc(N2CCCC3(CCNCC3)CC2)n1)N1CCCCC1 | 3.422% |
| CCN(c1ccccc1C(=O)O)S(=O)(=O)c1cccc2cccnc12 | -1.145% |
| CNC(=O)c1cccnc1N1CCN(C/C=C/c2ccccc2)CC1 | 6.453% |
| COCCN1CCn2c(nc3cc(C(=O)NC(C)C)ccc32)C1 | 122.8% |
| Cn1ccnc1CN1CCCC(CO)(CCc2ccccc2)C1 (stereo not drawn) | 4.446% |
| O=C1[C@@H]2CCN(CC3CC3)C[C@@H]2OCCN1c1ccsc1 | -4.722% |
| COc1cccn(CC(=O)N(C)CCSC)c1=O | -16.92% |
| C1CC(CN2CCCCC2C2OCCO2)C1 (stereo not drawn) | 19.65% |
| COc1cc(CNCc2ccnc(N3CCOCC3)c2)cc(OC)c1 | 97.96% |
| CS(=O)(=O)N1CCCC12CCN(Cc1nccs1)CC2.O=C(O)C(F)(F)F | -14.48% |
| O=C(c1cccc(F)c1F)N1CCn2c(nnc2C(F)(F)F)C1 | -8.426% |
| O=c1n(CCNCc2cccc3ccccc23)nc2ccccn12 | 89.88% |
| O=C1C[C@H]2CC[C@@H](CN1)N2C(=O)CCc1ccccc1 | 110.6% |

Reference: ChEMBL document CHEMBL3988442, “University of Dundee, Small-Polar-MMV Screening Library” (2021)
